Only a sample is shown.
aSyn 5UTR act: Activators via SNCA 5'UTR binding, MLPCN; alpha-synuclein 5'UTR reporter, activators screen; AID 1814, 2009; activity score, % (tested at 7.5 µM), hits read low; 300,000 compounds, 7.1% hits; in the data active = activity score below about -60%
The depositor's hits bear a star.

SMILES	aSyn 5UTR act
Cc1ccc(C2CCN(C(=O)Nc3ccc(F)cc3)C2)cc1 (stereo not drawn)	-125.2*
COc1ccc(C(=O)Nc2cccc(N(C)S(C)(=O)=O)c2)cc1OC	-168.1*
COc1ccc(-c2cc(C(=O)Nc3cc(Br)ccc3O)no2)cc1	-106.6*
O=C(CCS(=O)(=O)c1ccccc1)NC12CC3CC(CC(C3)C1)C2	-179.3*
Cc1ccccc1/C=N/NC(=O)c1sccc1C	-176.5*
c1ccc(CCNc2ncnc3ccccc23)cc1	-117.0*
CC(=O)CCSc1ncnc2sc(-c3ccccc3)cc12	-173.5*
O=C(NCC1CCCO1)c1ccc([N+](=O)[O-])o1 (stereo not drawn)	-90.0*
COc1ccc(-c2csc(N3N=C(C)C(C)C3=O)n2)cc1 (stereo not drawn)	-87.2*
COCCNc1oc(-c2ccc(C)cc2)nc1C#N	-107.5*
Cc1[nH]n(-c2ccccc2)c(=O)c1/C=C1/C=c2ccccc2=N1	-68.7*
O=C(N/N=C/c1cccc([N+](=O)[O-])c1)c1ccc2c(c1)OCCO2	-125.9*
COc1ccc(/C=C/C(=O)c2ccc(NC(=O)c3cccs3)cc2)cc1OC	-93.6*
CCc1ccc(OCCCCCn2ccnc2)cc1	-66.4*
CCOc1ccc(C(=O)N2CCn3c2nc2ccccc23)cc1	-69.2*
CCn1c(C)nc2cc(C(=O)N/N=C(\C)c3ccccc3O)ccc21	-143.1*
CC(C)(C)C1=CC=C(C(C)(C)C)C(=O)C1=O	-72.8*
O=C(Nc1nnc(CC2=CCCCC2)s1)Nc1ccccc1F	-80.9*
COC(=O)c1cc(CSc2nc3ccccc3[nH]2)oc1C	-173.3*
CC1CCCN(S(=O)(=O)c2ccc(C(=O)Nc3nnc(-c4ccccc4Cl)o3)cc2)C1 (stereo not drawn)	77.9
CC(C)CC(=O)Nc1ccc(C(=O)Nc2cccc(O)c2)cc1	-150.8*
C=CCNC(=S)N/N=C(\C)c1ccccn1	86.4
COc1ccc(N/C=C2\CCc3ccccc3C2=O)cc1	94.4
Cc1ccc(Nc2nc(Cl)c(C=O)s2)cc1Cl	-115.0*
CN(Cc1ccccc1)C(=O)c1ccc([N+](=O)[O-])o1	-84.4*
SMILES	aSyn 5UTR act
O=C(/C=C/c1ccoc1)c1ccccc1O	-76.4*
Clc1ccc2nc(N3CCN(c4ccccc4)CC3)sc2c1	-108.5*
COc1cc(C(=O)N2CCN(c3cccc(C)c3C)CC2)cc(OC)c1OC	58.3
Cc1cc(=O)oc2cc(Nc3ccccc3)ccc12	-89.6*
O=C(Nc1nc(-c2ccncc2)cs1)c1ccco1	-85.6*
Cc1cc(O)ccc1Nc1nc(-c2cccnc2)cs1	-281.0*
O=C(Nc1ccc(CN2CCOCC2)cc1)c1ccccc1F	-75.8*
Cc1ccc(NC(=O)c2ccc(OC(=S)N3CCOCC3)cc2)cc1	-74.9*
C(=N\Nc1nc2ccccc2[nH]1)/c1cccc2nccnc12	67.3
N#C/C(=C\c1ccccc1O)C(=O)Nc1cccnc1	-107.2*
CCN(CC)S(=O)(=O)c1cccc(C(=O)Oc2cccc(NC(=O)c3cccs3)c2)c1	-66.3*
Cc1sc2c(c1C)C(=O)NC(c1cccc(O)c1)N2 (stereo not drawn)	-233.3*
CC1CCC(=O)N(CCOc2ccccc2)CC1 (stereo not drawn)	-80.1*
Cc1ccc(NC(=O)CSc2ncc3ccccn23)cc1	-67.4*
O=[N+]([O-])c1ccc(CSc2nc3ccccc3o2)cc1	-133.2*
Cc1ccc(C(=O)c2coc3ccc(O)c(Cl)c23)cc1	-163.0*
O=c1cccccc1NN=C1CCCCCC1	-140.0*
Cc1ccc(-c2cc(-c3ccccc3Cl)[nH]n2)c(O)c1	-220.7*
Clc1cccc(N/N=C(\Cc2nc3ccccc3[nH]2)c2ccccc2)c1	-102.1*
CC(=O)c1cccc(NC(=O)C(=O)Nc2cccc3ccccc23)c1	-195.4*
Cc1cc(/C=C(\C#N)C(=O)Nc2ccccc2)c(C)n1-c1cccnc1	-142.5*
O=C(Nc1ccc(Br)cc1)c1ccc(CSC2=NCCS2)cc1	-132.1*
Cc1ccc2nc(NC(=O)CSCC(=O)OCC(=O)c3ccc(Br)cc3)sc2c1	82.9
Cc1ccc(NC(=O)c2noc3c2CCCCC3)cc1	-117.2*
CN1C2=CC=CC=CC2=[N+](C)C12C([N+](=O)[O-])=CC(=[N+]([O-])[O-])C=C2[N+](=O)[O-] (stereo not drawn)	-73.2*
SMILES	aSyn 5UTR act
CCOC(=O)C1CCCN(Cc2cc(=O)oc3cc(C)ccc23)C1 (stereo not drawn)	-75.5*
COCCNC(=S)N/N=C(\C)c1cc2ccccc2o1	-117.4*
Cc1cccc(NC(=O)C(=O)NCc2ccccn2)c1	-70.4*
N#Cc1ccsc1NC(=O)CCc1ccccc1	-80.7*
CC(=O)c1c(C)[nH]c(C(=O)Nc2nc(-c3ccccc3)c(C)s2)c1C	-76.4*
COc1cccc(NC(=O)C(=O)N/N=C(\C)CC(=O)Nc2ccc(NC(C)=O)cc2)c1	-195.9*
COc1ccc(C(=O)/C=C/c2ccc(C)cc2)c(OC(=O)c2ccc([N+](=O)[O-])cc2)c1	-87.0*
O=C1/C(=C/C=C/c2ccco2)SC(=S)N1c1ccc(O)cc1	-78.2*
O=C(Nc1ccc(C(F)(F)F)cc1)c1ccccc1Br	-81.7*
CN1C(=O)/C(=C2\SC(=S)N(CCCCCC(=O)O)C2=O)c2ccccc21	-66.7*
O=C(CSCc1c(F)cccc1F)Nc1ccccc1	-116.4*
c1ccc(CSc2nnc(-c3cccs3)o2)cc1	-169.8*
Cc1ccc(OCC(=O)Nc2ccc(F)cc2)cc1	-95.6*
COC(=O)c1ccc2nc(-c3ccc4c(c3)OCO4)cn2c1	95.2
Cc1ccc(-c2nc3ccccc3c(=O)o2)cc1	-84.1*
COc1ccc(OC)c(C2C3=C(COC3=O)Nc3cc4c(cc32)OCO4)c1 (stereo not drawn)	88.9
Cc1ccc(/C(N)=N/OC(=O)c2cccs2)cc1	-124.4*
O=C1C(Cl)=C(NCCCN2CCOCC2)C(=O)N1CCc1ccccc1	-125.9*
COc1cccc(/C=C/C(=O)Nc2cccc(C(C)=O)c2)c1OC	-126.0*
Nc1c(C(=O)N2CCCC2)sc2nc(-c3ccccc3)ccc12	-190.4*
S=C1SCN(Cc2cccnc2)CN1Cc1cccnc1	-86.4*
COC(=O)c1c(C)[nH]c(C(=O)/C=C/c2ccc(C)cc2)c1C	-73.0*
CCn1c(O)c(C=Nc2ccccc2)sc1=O	-101.3*
COC(=O)c1ccc2c(c1)C(=O)/C(=C/c1ccc(C)cc1)O2	-143.2*
O=C(Nc1ccccc1O)c1ccc([N+](=O)[O-])cc1	-69.9*
SMILES	aSyn 5UTR act
CC(=O)Nc1cc(C(=O)OCC(=O)c2ccc(C)cc2)ccc1C	-151.0*
CCOC(=O)C1(Cc2ccccc2)CCCN(C(=O)C=C(C)C)C1 (stereo not drawn)	-137.0*
CCOC(=O)c1ccc(Nc2cnc3ccccc3n2)cc1	-175.7*
Cc1cc(C)n2nc(-c3cccc(Br)c3)cc2n1	-113.7*
Cc1ccc2nc3ccc(N4CCN(C)CC4)nn3c(=O)c2c1	-136.9*
CCN(C(=O)c1cc2cc3ccc(C)cc3nc2o1)c1ccc(OC)cc1	-306.8*
CC(C)C(NC(=O)OCc1ccccc1)C(=O)OCC(=O)N1CCCCC1 (stereo not drawn)	-132.0*
Cc1nc2ccc(NC(=O)CS(=O)(=O)c3ccccc3)cc2s1	-101.1*
Nc1c(C(=O)Nc2ccc(S(=O)(=O)N3CCCC3)cc2)sc2nc3ccc(OC(F)(F)F)cc3cc12	109.2
C/C(=N\Nc1nc(C(C)(C)C)cs1)c1ccc(O)cc1	-107.3*
Cc1cc2sc3ccc(C#CC4(O)CCCCC4)cc3c(=O)c2cc1C	102.2
Cc1cc(-c2nc(-c3ccncc3)no2)ccc1[N+](=O)[O-]	-165.5*

Screening results (PubChem BioAssay)
